# Screens: PubChem BioAssay, National Center for Advancing Translational Sciences (NCATS)
# nsP2pro primary: blocks chikungunya virus nsP2 protease peptide cleavage; Potency, µM (titrated, usually from 24.9 µM), for inactives: at the top dose activity change, negative = inhibition, actives largely listed as inhibitors; 31,000 compounds, 1.1% hits; FRET peptide cleavage, nsP2pro, fluorescence 1 h; further: nearly all actives have a fitted effect of over 60% in size
#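 Purified recombinant nsP2pro (150 nM final) in 10 mM Tris-HCl pH 8.0 with 0.01% Tween 20 was preincubated 15 min at room temperature with compound (7 concentrations, up to 25 uM). FRET peptide 2 substrate (2.5 uM final) was then added; fluorescence was read after 1 h.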
# CHIKV nsP2 cell: inhibits CHIKV nsP2 protease in cells. cell-based CHIKV nsP2 protease reporter assay. Potency, µM (series often up to 51.1 µM), for inactives: at the highest dose activity change, negative = inhibition, most hits filed as inhibitors. AID 1964100. 450 compounds, 10% hits. shares compounds with nsP2pro primary; further: nearly all actives have a fitted effect of over 70% in size
# CHIKV NSP2 FL: full-length CHIKV NSP2 protease inhibition, selectivity. AID 1964101. shares compounds with nsP2pro primary. Full-length CHIKV NSP2 protease enzymatic counterscreen. Potency, µM (series often up to 50.7 µM), without a hit: at the highest dose activity change, negative = inhibition, actives largely listed as inhibitors. 410 compounds, 39% hits; further: nearly all actives have a fitted effect of over 65% in size
# Furin counter: inhibits human furin in a CHIKV nsP2 protease selectivity counterscreen. shares compounds with nsP2pro primary. Recombinant human furin enzymatic counterscreen, fluorogenic substrate. Potency, µM (doses to about 50.6 µM), inactives show at the highest dose activity change, negative = inhibition, hits mostly inhibitors. 410 compounds, 6% hits. AID 1964102
# nsP2 NS23 pep: blocks CHIKV nsP2 protease cleavage of endogenous NS2/3 peptide; shares compounds with nsP2pro primary; Purified CHIKV nsP2 protease, endogenous NS2/3 peptide cleavage; Potency, µM (top dose mostly 51 µM), for inactives: at the top dose activity change, negative = inhibition, hits mostly inhibitors; 410 compounds, 34% hits; AID 1964103; further: nearly all actives have a fitted effect of over 55% in size
# Papain cs: inhibits papain in a CHIKV nsP2 protease selectivity counterscreen; shares compounds with nsP2pro primary; Potency, µM (titrated, usually from 51 µM), inactives show at the top dose activity change, negative = inhibition, usual class: inhibitors; 410 compounds, 5% hits; purified papain protease activity, enzymatic inhibition
# Target sequence (P00784 whole entry, looked up): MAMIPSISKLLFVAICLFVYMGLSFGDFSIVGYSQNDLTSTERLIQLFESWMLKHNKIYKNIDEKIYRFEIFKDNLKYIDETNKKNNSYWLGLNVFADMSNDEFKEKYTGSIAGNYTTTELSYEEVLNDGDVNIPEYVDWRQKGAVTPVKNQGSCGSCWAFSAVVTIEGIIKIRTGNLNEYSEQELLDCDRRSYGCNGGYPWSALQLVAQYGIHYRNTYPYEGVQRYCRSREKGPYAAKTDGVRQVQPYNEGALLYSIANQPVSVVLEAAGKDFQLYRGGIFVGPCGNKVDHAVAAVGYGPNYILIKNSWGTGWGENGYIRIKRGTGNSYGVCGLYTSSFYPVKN
# nsP2pro conf qHTS: confirmation of CHIKV nsP2 protease inhibitors. shares compounds with nsP2pro primary. Potency, µM (series often up to 25.5 µM), for the others: at the top dose activity change, negative = inhibition, actives largely listed as inhibitors. 410 compounds, 43% hits. CHIKV nsP2 protease enzymatic activity, qHTS; further: nearly all actives have a fitted effect of over 75% in size
# HCV NS3 4A cs: HCV NS3/4A protease inhibition, counterscreen; shares compounds with nsP2pro primary; HCV NS3/4A protease biochemical counterscreen; Potency, µM (series often up to 50.9 µM), hits mostly inhibitors; 410 compounds, 20% hits; further: nearly all actives have a fitted effect of over 55% in size
# Numbers without * were called inactive; i = inactive; ? = inconclusive; ! = a repeat was not active; [ ] = dose if it differs, or a comment. Many of the other results were omitted from the sample, so hits are more common in it than they were. The call rests on the fitted dose curve. On the % scale 0 is the no-effect control and ±100 the full control effect; potency means the concentration at half of the fitted maximal effect.
SMILES,nsP2pro primary,others
Cc1nn(Cc2ccccc2)c(C)c1[C@@H]1C=C[C@@H](NC(=O)c2cccs2)C1,-4%[39.2 µM],
CC(C)N(CCC(=O)c1ccc2ccccc2c1)Cc1ccccc1,0.56µM*,CHIKV nsP2 cell=?;CHIKV NSP2 FL=0.92µM*;Furin counter=-12%;nsP2 NS23 pep=5.8µM*;Papain cs=96%;nsP2pro conf qHTS=0.5µM*;HCV NS3 4A cs=i
O=C(O)[C@H]1C2CCC(CC2)[C@@H]1Nc1nc(-c2c[nH]c3ncc(F)cc23)ncc1F,?,CHIKV nsP2 cell=-11%;CHIKV NSP2 FL=-36%;Furin counter=-11%;nsP2 NS23 pep=i;Papain cs=?;nsP2pro conf qHTS=?;HCV NS3 4A cs=i
CCC(C)(NC(=O)C(CCC(N)=O)NC(=O)C1CC(O)CN1C(=O)C(C)(C)NC(=O)C(C)(C)NC(=O)C(CC(C)C)NC(=O)CNC(=O)C(NC(=O)C(C)(C)NC(=O)C(C)(C)NC(=O)C(C)(C)NC(=O)C(Cc1ccccc1)NC(C)=O)C(C)C)C(=O)N1CC(O)CC1C(=O)NC(C)(C)C(=O)NC(CO)Cc1ccccc1 (centres undefined),26%[5.1 µM],
O=C(NC1CCCCC1)N[C@H]1CO[C@H]2[C@@H]1OC[C@@H]2n1nnnc1-c1ccc2c(c1)OCO2,2.8µM*,CHIKV nsP2 cell=-11%;CHIKV NSP2 FL=18µM*;Furin counter=16µM*;nsP2 NS23 pep=16µM*;Papain cs=-2%;nsP2pro conf qHTS=4.5µM*;HCV NS3 4A cs=?
C#CCNC(=O)C[C@@H]1C[C@@H](C(C)C)[C@H](CNS(C)(=O)=O)C=C1C,-18%[39.2 µM],
COc1ccc(Cl)cc1C(=O)Nc1ccc(-c2nnc3n2CCCCC3)cc1,-2%,
CC(C)c1ccccc1-c1ncc(F)c(NCc2ccc(-c3cccnc3)s2)n1,-6%,
COc1ccc(-n2nc(C)c([C@@H]3C=C[C@@H](NCc4ccc(F)cc4)C3)c2C)cc1,-11%[39.2 µM],
CCS(=O)(=O)N1CCC(C(=O)Nc2ccc(S(=O)(=O)Nc3nccs3)cc2)CC1,1%,
Cc1cccc(NC(=O)N[C@H]2CN(C)c3ccccc3C(c3ccccc3)=N2)c1,?,CHIKV nsP2 cell=40%;CHIKV NSP2 FL=?;Furin counter=-9%;nsP2 NS23 pep=?;Papain cs=-10%;nsP2pro conf qHTS=?;HCV NS3 4A cs=i
Cc1cc(C(=O)N2CCCC(n3c(C)cnc3C3CCC3)C2)nn1C (centres undefined),i,
CN(C)CCN(C)[C@@H]1[C@H](O)[C@H](CO)O[C@@H]1CN(Cc1ccc(Cl)cc1)Cc1cccc(Cl)c1,i,
CC(C)=CCC1C(=O)N(c2ccccc2)N(c2ccccc2)C1=O,-4%,
Cc1ccccc1C(=O)Nc1ccc(C(=O)N2CCC[C@@H](O)c3cc(Cl)ccc32)c(C)c1,14%,
Cc1ccccc1C1=CCN(c2ncc(NC(=O)c3ccc(Cl)cc3)cc2C(=O)O)CC1,?,CHIKV nsP2 cell=-5%
O=C(Nc1ccc(-c2nc3ccccc3[nH]2)cc1)Nc1ccc2occc2c1,i,
O=C1COCC2(CN(c3ccc(C(F)(F)F)cn3)C2)CN1c1ccc(F)cc1,-11%[39.2 µM],
O=C(Nc1ccc(N2CCN(c3ccc(F)cc3)CC2)c(C(=O)O)c1)c1ccccc1F,?,CHIKV nsP2 cell=13%;CHIKV NSP2 FL=4.1µM*;Furin counter=?;nsP2 NS23 pep=13µM*;Papain cs=-5%;nsP2pro conf qHTS=7.1µM*;HCV NS3 4A cs=1.3µM*
O=C1c2ccccc2NC(c2ccc(-c3ccc(-c4ccccc4)cc3)o2)N1O (centres undefined),i,
CCC(C)C(=O)OC1CCC=C2C=CC(C)C(CCC3CC(O)CC(=O)O3)C21 (centres undefined),?,CHIKV nsP2 cell=37%;CHIKV NSP2 FL=7%;Furin counter=-5%;nsP2 NS23 pep=-11%;Papain cs=-24%;nsP2pro conf qHTS=-15%;HCV NS3 4A cs=i
COc1cccc(-c2c(C)n(Cc3c(F)cccc3C(F)(F)F)c(=O)n(C[C@H](NCCCC(=O)O)c3ccccc3)c2=O)c1F,-13%,
COc1ccc(OC)c(N2C(=O)C(Cl)=C(N3CCCCC3)C2=O)c1,?,CHIKV nsP2 cell=-11%;CHIKV NSP2 FL=16µM*;Furin counter=-7%;nsP2 NS23 pep=?;Papain cs=-18%;nsP2pro conf qHTS=7.1µM*;HCV NS3 4A cs=i
Cc1cnc(CC2CCN(S(=O)(=O)c3ccccc3)CC2)n1Cc1ccc(F)cc1,i,
CCC(C)/C=C(C)/C=C/C1=CC2=CC(=O)C3(C)OC(C)(O)C(C(=O)OC)C3C2=CO1 (centres undefined),?,CHIKV nsP2 cell=-4%[17.6 µM];CHIKV NSP2 FL=-15%[17.3 µM];Furin counter=-9%[17.3 µM];nsP2 NS23 pep=-11%[17.2 µM];Papain cs=4%[17.2 µM];nsP2pro conf qHTS=?;HCV NS3 4A cs=i
SMILES,nsP2pro primary,others
C=C1C(=O)OC2/C=C(\COO)CC/C=C(\COC(C)=O)CC(OC(=O)C(C)CC)C12 (centres undefined),3%[10 µM],
CNC(=O)N1CCC(C2CCN(C(=O)c3ccc4ccccc4n3)C2)CC1 (centres undefined),0%,
Oc1ccc([C@H]2CNCc3c2ccc(O)c3O)cc1O,3.5µM*,CHIKV nsP2 cell=-21%;CHIKV NSP2 FL=?;Furin counter=-12%;nsP2 NS23 pep=23µM*;Papain cs=-5%;nsP2pro conf qHTS=5µM*;HCV NS3 4A cs=0.58µM*
CCN1CCN(c2ncc3c(n2)CCN(Cc2ccc(OC(C)C)cc2)C3)CC1,-12%,
Cc1cc(Nc2nc(N[C@@H](C)c3ccc(F)cc3)c(C#N)cc2F)n[nH]1,26%,
COC(=O)N1CCCCC1C(=O)N1CCC2(CC1)c1nc[nH]c1CCN2C (centres undefined),-11%,
O=C(NC1CCCCC1)N1Cc2[nH]cnc2C[C@H]1c1nc(-c2ccc(Cl)cc2)no1,4.5µM*,CHIKV nsP2 cell=56%;CHIKV NSP2 FL=33µM*;Furin counter=-9%;nsP2 NS23 pep=?;Papain cs=-9%;nsP2pro conf qHTS=10µM*;HCV NS3 4A cs=i
COc1ccc(COC(=O)C2=C(C)NC(=O)CC2c2cccc(Cl)c2Cl)cc1 (centres undefined),-11%,
CCCCOc1ccc(C(=O)Nc2ccc(F)cc2F)cc1,-8%,
COc1cccc2c1c(O)c(C(=O)N(C)c1ccc(C(F)(F)F)cc1)c(=O)n2C,-26%,
Cn1c(=O)n(C)c2cc(N3CCCC3)c(NC(=O)Nc3ccccc3)cc21,-12%,
CO[C@H]1O[C@@H]2O[C@@]3(C)CC[C@H]4[C@H](C)CC[C@@H]([C@@H]1C)[C@@]24OO3,-7%,
C=C1C(=O)O[C@@H]2C(OC(=O)/C(C)=C\C)/C(C)=C\C(=O)/C=C(\C)C[C@H](O)[C@@H]12 (some centres undefined),?,CHIKV nsP2 cell=?;CHIKV NSP2 FL=-11%[33.5 µM];Furin counter=-6%[33.5 µM];nsP2 NS23 pep=?;Papain cs=-12%[33.5 µM];nsP2pro conf qHTS=-23%[16.7 µM];HCV NS3 4A cs=?
CCOC(=O)c1ccc(OCCC2CCN(c3ccc(C)nn3)CC2)cc1,5%,
Cc1ccccc1CCN1CCC(CN(C(=O)c2ccoc2C)C2CCCC2)CC1,5%,
COC1C=C(C)C(O)(CO)C2(C)CCCC(C)(C)C12 (centres undefined),-7%,
